Compound activity: PubChem BioAssay, National Center for Advancing Translational Sciences (NCATS)
Shown are actives, neighbours in structure and some others; about 3.2% of the full set was active somewhere.
PLK1 PBD inh – blocks phosphopeptide binding to human PLK1 polo-box domain; Potency, µM, usual class: inhibitors; 360,000 compounds, 2.8% hits; Plk1 PBD binding of FITC phosphopeptide, fluorescence polarization; P53350; further: series mostly up to about 57 µM; nearly all actives have a fitted effect of over 65% in size
VDR inhibitor – blocks the human vitamin D receptor; Potency, µM, most hits filed as inhibitors; VDR-SRC2-3 peptide fluorescence polarization, 2 h; AID 504847; 400,000 compounds, 0.93% hits; P11473
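Signal is fluorescence polarization, reporting how far test compounds block the interaction of VDR with the SRC2-3 coregulator peptide after a 2 h room-temperature incubation.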
USP1 inh – inhibitors of human USP1/UAF1 deubiquitinase; O94782; recombinant USP1/UAF1, Ub-Rhodamine cleavage fluorescence; Potency, µM (titrated, usually from 57.1 µM), usual class: inhibitors; 390,000 compounds, 0.23% hits; AID 743255; further: nearly all actives have a fitted effect of over 60% in size
Target sequence (O94782 whole entry, looked up): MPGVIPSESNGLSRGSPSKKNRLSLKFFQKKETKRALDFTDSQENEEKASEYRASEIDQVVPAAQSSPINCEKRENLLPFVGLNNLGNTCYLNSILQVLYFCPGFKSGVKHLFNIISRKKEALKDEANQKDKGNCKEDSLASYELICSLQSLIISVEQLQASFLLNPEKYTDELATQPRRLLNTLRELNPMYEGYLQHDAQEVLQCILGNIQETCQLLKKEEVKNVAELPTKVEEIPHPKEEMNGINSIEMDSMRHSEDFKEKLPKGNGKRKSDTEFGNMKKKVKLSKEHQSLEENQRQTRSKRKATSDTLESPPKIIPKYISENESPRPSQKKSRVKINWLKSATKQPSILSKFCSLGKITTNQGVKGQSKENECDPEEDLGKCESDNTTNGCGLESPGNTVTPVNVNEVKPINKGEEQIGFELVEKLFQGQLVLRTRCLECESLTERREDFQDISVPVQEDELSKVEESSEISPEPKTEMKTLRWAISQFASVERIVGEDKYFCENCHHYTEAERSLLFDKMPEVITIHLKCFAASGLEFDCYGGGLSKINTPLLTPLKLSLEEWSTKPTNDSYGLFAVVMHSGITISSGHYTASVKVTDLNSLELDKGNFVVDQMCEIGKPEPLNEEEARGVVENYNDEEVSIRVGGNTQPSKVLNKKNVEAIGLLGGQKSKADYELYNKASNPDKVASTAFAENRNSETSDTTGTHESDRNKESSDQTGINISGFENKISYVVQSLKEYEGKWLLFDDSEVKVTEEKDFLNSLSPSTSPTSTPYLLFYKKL
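Step one: compound is pinned into 1nM USP1/UAF1 in HEPES pH 7.8 buffer with TCEP. Step two: 15 min room-temperature incubation. Step three: Ub-Rho (150nM final) starts cleavage, tracked by fluorescence over six one-minute reads.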
Coupling enz – coupling enzyme interference in Giardia aldolase counter-screen | coupling enzyme system counterscreen, AmpLite Red fluorescence | activity change, negative = inhibition, % at 58.2 µM, hits read low | 290,000 compounds, 0.67% hits | AID 2472; in the data active means activity change below about -30%
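Coupling enzymes only (glyceraldehyde-3-phosphate) + compound, at 57.5 uM final, 10 min RT; add substrate/coupling/AmpLite Red mix, 20 min RT; fluorescence ex 525/em 598 nm. Actives flag coupling-system interference.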
USP2a block – blocks human ubiquitin-specific protease USP2a; Potency, µM (top dose mostly 38.3 µM), usual class: inhibitors; 330,000 compounds, 0.01% hits; USP2 core, Ub-CHOP2 coupled fluorogenic reporter, 485/531; AID 463254; O75604
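Cell-free coupled assay: 10nM USP2 core preincubated 30min RT with compound in Tris-HCl pH 8.0/CaCl2/CHAPS buffer, then 25nM Ub-CHOP2 and 25nM reporter substrate; fluorescence (Ex 485/Em 531) read after 60min RT, normalized to NEM inhibition, concentration-response curves fitted.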
GALK inh – galactokinase (human) inhibition; Purified GALK, Kinase-Glo residual ATP luminescence; Potency, µM (top dose mostly 57.5 µM), actives largely listed as inhibitors; 270,000 compounds, 0.007% hits; P51570
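GALK at 5 nM final was combined with compound, 35 uM ATP and 100 uM galactose in HEPES pH8.0 with MgCl2 and DTT. The reaction ran one hour at room temperature before luminescent ATP detection.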
Numbers stand for hits; - = inactive; ? = inconclusive; . = no result shown. Unless noted, the call rests on the fitted dose curve; in most records, active means well fitted curve in the direction sought with a large enough effect; inconclusive means small, poorly fitted or top-dose-only effect, or another doubt; inactive means no such curve, though single readings can be large; an effect the other way counts as inactive or inconclusive.

SMILES | PLK1 PBD inh | VDR inhibitor | USP1 inh | Coupling enz | USP2a block | GALK inh
O=C1ON=C(c2ccccc2)/C1=C/c1ccc(O)c(O)c1 | ? | 45µM | - | - | - | ?
O=C(CCCNC(=O)c1ccc(Cl)cc1)Nc1ccc(S(=O)(=O)Nc2ncccn2)cc1 | 27µM | ? | - | - | - | -
CCCCCCc1cc2cc(-c3nnc(-c4ccccc4OC)o3)c(=O)oc2cc1O | - | - | 14µM | - | ? | -
O=C(NCc1ccccc1Cl)C(=O)NCC(c1cccs1)S(=O)(=O)c1cccs1 (centres undefined) | . | - | - | . | . | .
Cc1ccc(C)c(Cn2c(O)c(N=NC(=S)Nc3ccccc3F)c3ccccc32)c1 | 24µM | ? | - | - | - | -
CC1=NN(c2ccccc2)C(=O)/C1=C/N(C)C | - | - | - | - | - | -
CCN(CC)S(=O)(=O)c1cccc(C(=O)N/N=C/c2ccc(N3CCOCC3)cc2)c1 | - | - | - | - | - | -
CC(C)c1ccc(CNn2cnnc2)cc1 | 26.7µM | - | - | - | - | .
O=C(c1cccc(F)c1)N1CCC(N2CCOCC2)CC1 | - | - | - | - | - | -
NC(=S)NN=C1c2ccccc2-c2c(F)c(F)c(F)c(F)c21 | 8.4µM | 79µM | - | . | . | .
Cc1ccccc1OCCOC(=O)c1c(-c2ccccc2)noc1C | - | - | - | - | - | -
O=C(NCCc1cccc(F)c1)C1CCN(S(=O)(=O)c2ccc(F)cc2)CC1 | - | - | - | - | - | -
Cc1cc(/C=C2/NC(=O)NC2=O)c(C)n1-c1ccc(C#N)cc1 | 19µM | ? | - | - | - | -
COc1ccc(C(=O)NC(CC(C)C)C(=O)O)cc1 (centres undefined) | - | - | - | . | - | .
COc1ccc(S(=O)(=O)Nc2ccccn2)cc1C | - | - | - | - | - | -
COc1cc(/C=C2/C(=O)NN(c3ccc(F)cc3)C2=O)cc(Cl)c1O | 30µM | ? | ? | - | - | .
Cc1ccccc1OCCCCn1c(-c2ccc(Cl)cc2)nc2ccccc2c1=O | . | - | - | . | . | .
Cc1ccc(S(=O)(=O)N2CCOCC2)cc1NC(=O)c1cc(-c2ccccn2)nc2ccccc12 | ? | - | - | - | - | -
Cc1ccc(S(=O)(=O)/N=C2\C=C(NS(=O)(=O)c3ccccc3)C(=O)c3ccccc32)c(C)c1 | 18.9µM | - | - | . | . | .
C=CCOC(=O)C(=O)/C=C/c1csc2ccccc12 | ? | 45µM | - | - | - | -
CN(C(=O)CSc1nc(-c2ccccc2)c(-c2ccccc2)o1)C1CCS(=O)(=O)C1 (centres undefined) | 30µM | - | - | - | - | -
O=C(O)c1ccc(N/N=C/c2ccc(-c3ccc(Cl)cc3Cl)o2)cc1 | 23.8µM | - | ? | - | - | -
O=C(Nc1nccs1)c1ccc(COc2ccccc2)o1 | - | - | - | - | - | -
CN(c1ccc(O)cc1)S(=O)(=O)c1ccc2ccccc2c1 | - | - | - | - | - | -
Cc1noc(C)c1-c1ccc2ncnc(NC3CCNCC3)c2c1 | . | 44.7µM | . | - | . | .
SMILES | PLK1 PBD inh | VDR inhibitor | USP1 inh | Coupling enz | USP2a block | GALK inh
COc1ncc2nc(-c3cc(F)cc(F)c3)c(=O)n(CCc3ccccc3)c2n1 | . | - | . | - | . | .
C=CC1=C(C)C2=Cc3c(C=C)c(C)c4[n]3[Sn+2][n]3c(c(C)c(CCC(=O)O)c3=CC3=NC(=C4)C(C)=C3CCC(=O)O)=CC1=N2 | . | 35µM | . | - | . | .
Cc1ccc(C(C)C)c(OCc2ccc(C(=O)N/N=C/c3ccc(C(=O)O)cc3)cc2)c1 | 24µM | - | - | - | - | -
CN(C)c1nc(C=C(C#N)C#N)c(Cl)n1-c1ccc(F)cc1 | 15µM | 25.1µM | - | - | - | -
NS(=O)(=O)c1ccc(N/N=C/c2ccc(O)cc2O)c([N+](=O)[O-])c1 | - | - | - | - | - | -
C[C@H](NC(=O)[C@@H]1Cc2ccccc2CN1)C(=O)NCC1CCCO1 (some centres undefined) | 30µM | - | - | . | - | -
CC(C)C(C(=O)O)N1C(=O)/C(=C/c2ccc(Br)cc2)SC1=S (centres undefined) | . | 5.01µM | . | - | . | .
Cc1ccccc1OCC(=O)N/N=C/c1ccccn1 | 30µM | - | - | - | - | -
CCOC(=O)c1c(N)sc(C)c1-c1ccccc1 | . | ? | . | - | . | .
O=C(CC1CCCCC1)NCCOc1ccccc1 | 26.7µM | ? | - | - | - | -
Cc1ccc(S(=O)(=O)N2[C@@H](c3ccc(Cl)c(Cl)c3)C(C(=O)O)=C[C@H]2CC2CCCC2)cc1 | 21.2µM | - | ? | . | - | .
COc1cccc2cc(C(=O)N3CCN(C45CC6CC(CC(C6)C4)C5)CC3)c(=O)oc12 | 26.7µM | - | - | - | - | -
O=C1c2ccccc2C(=O)N1CN(C(=O)COc1ccccc1)c1ccccc1 | - | - | - | - | - | -
Cc1ccccc1NC(=O)C(=Cc1ccc(C(=O)O)cc1)C(=O)Nc1ccccc1C | - | - | - | - | - | -
CCCCCCCCCCCC1=C(O)C(=O)C=C(O)C1=O | 30µM | ? | ? | - | . | .
O=C(NCCc1ccc(Cl)cc1)Nc1ccc(F)cc1 | 24µM | - | - | - | - | -
COC1=C(OC)C(=O)C(CCCCCCCCCCO)=C(C)C1=O | . | 44.7µM | . | -64.8 | - | -
Cc1c(C)c2c(c(C)c1O)CCC(C)(CCCC(C)CCCC(C)CCCC(C)C)O2 (centres undefined) | . | - | . | - | . | .
CNC(=O)C1Cc2c(-c3cccc(F)c3)ccnc2O1 (centres undefined) | - | . | . | . | . | .
CS(=O)(=O)c1ccc(Cl)c(NC(=O)Cc2ccccc2F)c1 | 27µM | 79µM | - | - | - | -
CC12CCC(c3nnc(SCc4ccc(Cl)cc4)nc31)C2(C)C (centres undefined) | - | - | - | - | - | -
COc1ccccc1CNc1nc(-c2ccc(N(C)C)cc2)nc2ccccc12 | . | ? | . | -32 | . | .
O=[N+]([O-])c1ccccc1S(=O)c1ccccc1[N+](=O)[O-] | - | . | . | . | . | .
COc1ccc(-c2oc3ccccc3c(=O)c2OCC(=O)O)cc1 | 11.9µM | - | - | - | - | -
COc1cc(C(C2C(=O)CC(C)(C)CC2=O)C2C(=O)CC(C)(C)CC2=O)cc(OC)c1OC | ? | ? | - | - | - | -
Cn1ccnc1C(=O)c1cc(SCC(=O)NCc2ccccc2)nc2ccccc12 | 21µM | - | - | - | - | -
CCOc1ccc(C(=O)NCc2ccccc2)cc1Br | - | - | - | - | - | -
Cc1nc(CCN2C(=O)c3ccccc3C2=O)n[nH]1 | 7.5µM | ? | - | - | - | -
